Assay: S6 kinase pathway phospho-S6 level changes – cell-based, A549, cytoblot, luminescence, serum-stimulated, primary screen (AID 1158);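 further: serum-stimulated A549 lung adenocarcinoma cells; signal is phosphorylated S6 detected by cytoblot immunostaining with HRP secondary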
Settings: 5 h, higher = more signal
With `COC(=O)C=C(CC(O)c1cccc(Cl)c1)OC` (stereo not given) the z-score was 0.794. With `COC(=O)[C@@]1(Cc2ccccc2)[C@H]2c3cc(C(=O)N4CCCC4)n(CC4CC4)c3C[C@H]2CN1C(=O)c1ccccc1` the z-score was 0.222. `COCCOC(=O)N1C(=O)[C@@]2(c3cc(C#CCCO)ccc31)[C@H](c1ccc(OCCO)cc1)N1[C@H](c3ccccc3)[C@H](c3ccccc3)OC(=O)[C@H]1[C@@H]2C(=O)N1CCN(c2ncccn2)CC1` showed a z-score of -0.113. Compound `COC(=O)[C@@]1(Cc2ccc(F)cc2)[C@H]2c3cc(C(=O)N(C)C)n(Cc4ccc(S(C)(=O)=O)cc4)c3C[C@H]2CN1C(=O)c1ccccc1` has a z-score of -0.594. With `CCC(CC)C(O)C1C=CC2C(=O)N(C)C(=O)C2N1Nc1ccccc1` (stereo not given) the z-score was -0.835. `C=CCNC(=O)[C@@H]1[C@H]2C(=O)O[C@H](c3ccccc3)[C@H](c3ccccc3)N2[C@H](c2ccc(OCCO)cc2)[C@@]12C(=O)Nc1ccc(C#CCCO)cc12` gave a z-score of -0.344. In the case of `O=C(NCc1ccc(F)cc1)[C@H]1C[C@H]2C(=O)N[C@@H](Cc3ccccc3)C(=O)N2[C@H]1c1ccc(O)cc1`, the z-score is reported as -0.0688. In the case of `COC(=O)[C@@]1(Cc2ccc(F)cc2)[C@H]2c3cc(C(=O)N4CCCC4)n(Cc4cc(C)n(C)n4)c3C[C@H]2CN1C(=O)c1ccccc1`, the z-score is reported as -0.301. For `C=CC[C@]1(C(=O)N2CCCCC2)N=C(c2ccc(OCCCO)cc2)O[C@H]1c1ccccc1`, the z-score was -0.232. `CN1C(=O)C2C=CC(C(O)C3CCCCC3)N(Nc3ccc([N+](=O)[O-])cc3[N+](=O)[O-])C2C1=O` (stereo not given) showed a z-score of -0.511. For `C=C(C)C1C(=C)CN([C@H](CO)c2ccccc2)C1=O` (stereo not given in full), the z-score was -0.272. `N#Cc1ccc(NN2C(C(O)c3c(F)cccc3Cl)C=CC3C(=O)N(c4ccccc4)C(=O)C32)cc1` (stereo not given) showed a z-score of -1.17. Compound `[N-]=[N+]=Nc1ccccc1[C@H]1OC(c2ccc(OCCCO)cc2)=N[C@@]1(Cc1ccccc1)C(=O)O` has a z-score of -0.259. Compound `O=C1NCC(=O)N2[C@@H]1C[C@@H](C(=O)O)[C@H]2c1cccc(OCCO)c1` has a z-score of 0.863. With `COc1ccc(CCN2C(=O)[C@@]3(Cc4ccccc42)c2ccccc2C(=O)N(Cc2ccccc2C(F)(F)F)[C@H]3c2ccc(CO)cc2)cc1` the z-score was 1.85. Work on `CN(C)C(=O)[C@]1(Cc2ccccc2CN=[N+]=[N-])N=C(c2ccc(OCCCO)cc2)O[C@@H]1c1ccccc1CN=[N+]=[N-]` yielded a z-score of 1.18. `CC(C)C[C@@H]1NC(=O)[C@H]2C[C@@H](C(=O)NCCCCCCN)[C@@H](c3ccc(O)cc3)N2C1=O` gave a z-score of -0.648. Work on `C=C(CCCC)/C(=C/C[C@@H](OC(C)=O)c1ccccc1OCCO)c1cnc2ccccc2c1` yielded a z-score of 0.132. `COC(=O)[C@@]1(Cc2ccccc2)[C@H]2c3cc(C(=O)N4CCCC4)n(Cc4cccc5ccccc45)c3C[C@H]2CN1C(=O)c1ccccc1` showed a z-score of -0.503. In the case of `[N-]=[N+]=NCc1ccccc1[C@@H]1OC(c2ccc(OCCCO)cc2)=N[C@]1(CCS(=O)(=O)c1ccccc1)C(=O)NCc1ccccc1`, the z-score is reported as -0.0212. Compound `O=C1C[C@]2(c3ccc([N+](=O)[O-])cc3)C(=O)N(CCN3CCOCC3)c3cc(CO)ccc3[C@H]2N1C1CCCCC1` has a z-score of 1.51. With `O=C1O[C@@H](c2ccccc2)[C@@H](c2ccccc2)N2[C@@H](c3ccc(OCCO)cc3)[C@]3(C(=O)Nc4ccccc43)[C@@H](C(=O)NC[C@H](O)c3ccccc3)[C@H]12` the z-score was -0.29. Compound `Cc1ccc(C(C)CC(O)C2C=CC3C(=O)N(c4ccccc4)C(=O)C3N2Nc2ccc([N+](=O)[O-])cc2)o1` (stereo not given) has a z-score of -0.359. `CC(C)C[C@@H]1NC(=O)[C@@H]2C[C@H](C(=O)NCCCCCN)[C@H](c3cccc(OCCO)c3)N2C1=O` gave a z-score of 0.836. `C=C(CCCC)C(=O)CC[C@@H](OC(=O)c1cccnc1)c1ccc(CO)o1` gave a z-score of 0.264. With `COc1ccc(C(O)C2C=CC3C(=O)N(c4ccccc4)C(=O)C3N2Nc2ccc(C(C)C)cc2)cc1OCc1ccccc1` (stereo not given) the z-score was -0.951. Compound `CC(C)[C@@H](CO)NC(=O)[C@H]1[C@@H](c2ccccc2)N(c2ccccc2)O[C@@H]1C` has a z-score of 0.444. With `O=C1c2ccccc2[C@](Cc2ccccc2I)(C(=O)NC2CC2)[C@H](c2ccc(CO)cc2)N1C1CCCCC1` the z-score was -0.471. Compound `CC1CC/C=C\[C@H]2OC34C=CCN(Cn5nnc6ccccc65)C(=O)[C@H]3N(C(CO)C(C)C)C(=O)[C@@H]4C2C(=O)O1` (stereo not given in full) has a z-score of -0.174. Work on `C=CCOC(=O)[C@H]1[C@@H]2C(=O)O[C@@H](c3ccccc3)[C@@H](c3ccccc3)N2[C@@H](c2ccc(OCCOC(=O)[C@H]3C[C@H]4C(=O)N[C@@H](CC(C)C)C(=O)N4[C@H]3c3ccc(O)cc3)cc2)[C@]12C(=O)Nc1ccc(I)cc12` yielded a z-score of -0.182. `COCCOC(=O)N1C(=O)[C@@]2(c3cc(C#CC4=CCCCC4)ccc31)[C@H](c1ccc(O)cc1)N1[C@H](c3ccccc3)[C@H](c3ccccc3)OC(=O)[C@H]1[C@@H]2C(N)=O` gave a z-score of -0.0587. For `CN(C)CCCNC(=O)[C@@]1(c2ccc([N+](=O)[O-])cc2)CC(=O)N(C2CCCCC2)[C@@H]1c1ccc(CO)cc1I`, the z-score was -1.78. `COCCOC(=O)N1C(=O)[C@@]2(c3cc(C#CCCO)ccc31)[C@H](C(=O)N1CCc3cc(OC)c(OC)cc3C1)[C@H]1C(=O)O[C@H](c3ccccc3)[C@H](c3ccccc3)N1[C@@H]2c1ccc(O)cc1` showed a z-score of 0.113. Work on `CCCC[C@@H]1C[C@H]1[C@@H](NC(=O)c1ccco1)c1ccc(C(=O)OC)cc1` yielded a z-score of -0.0467. `CCCCCN1CC=CC23O[C@@H]4/C=C\CCCOC(=O)C4[C@H]2C(=O)N(CCCO)[C@@H]3C1=O` (stereo not given in full) gave a z-score of 0.696.

— PubChem BioAssay
